Among the data in PubChem BioAssay (Tox21) are Potency, outcome and max response values, retold here.

Several values for one entry are separate records, joined by “and”; a condition that tells them apart may be missing. Identical values can stand only once. Inconclusive results are not listed. A structure can be active in one record and inactive in another. Activity calls are given as the source filed them. Unless noted, calls come from the whole dose curve; as a rule, active = well fitted curve in the direction sought with a large enough effect in the repeat runs; inconclusive = weak or mixed curves; inactive = no such curve, though single readings can be large; an effect the other way counts as inactive or inconclusive.

The nature of experiment [1]: qHTS assay to identify small molecule agonists of H2AX - cell viability counter screen (AID 1224847; calls by dose curve;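 note: wild-type CHO-K1 cells; top concentration of the series differs between compounds; nearly all actives have a fitted effect of over 30% in size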). The method, boiled down: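 For this counter screen, overnight-attached CHO-K1 cells received test compounds (15 concentrations, 0.76% DMSO final); 3 hr later at 37C, CellTiter-Glo reagent was added and luminescence recorded after 30 min at room temperature.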
Experiment [2] in a line: qHTS RealTime-Glo MT Cell Viability Assay in HepG2 cells - 24 hour (AID 1224867). Note: nearly all actives have a fitted effect of over 50% in size. In short, it runs like this: (§1)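 Luminescence read-out: viable HepG2 cells reduce a prosubstrate to a NanoLuc substrate, giving a signal proportional to live cell number. Reads taken at 0, 8, 16, 24, 32 and 40 h of compound exposure at 37 C.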
Experiment [3] can be described thus: A CellTox Green Cytotoxicity Assay to monitor cytotoxicity in HEK293 cells - 0 hour (AID 1224869). Note: nearly all actives have a fitted effect of over 50% in size. The method, boiled down: (§2)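 Fluorescence from a DNA-binding dye excluded by viable cells was measured repeatedly in the same HEK293 wells (600 cells/well) during continuous compound exposure at 37 C. Each assay gives one read point: 0, 8, 16, 24, 32 or 40 h.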
A short description of experiment [4]: qHTS RealTime-Glo MT Cell Viability Assay in HepG2 cells - 40 hour (AID 1224870). Note: nearly all actives have a fitted effect of over 50% in size. In short, it runs like this: (§3)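 HepG2 cells (600/well) mixed with RealTime-Glo MT reagent, settled 5 h at 37 C/5% CO2 before compound addition. Nonlytic NanoLuc luminescence from viable-cell prosubstrate reduction read repeatedly during 40 h treatment at 37 C.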
A short description of experiment [5]: A CellTox Green Cytotoxicity Assay to monitor cytotoxicity in HEK293 cells - 40 hour (AID 1224871). Note: nearly all actives have a fitted effect of over 45% in size. The method, boiled down: as §2
Experiment [6] in a line: qHTS RealTime-Glo MT Cell Viability Assay in HEK293 cells - 16 hour (AID 1224872). Note: top concentration of the series differs between compounds; nearly all actives have a fitted effect of over 50% in size. The method, boiled down:
(§4)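 Nonlytic real-time viability readout: viable cells convert prosubstrate to NanoLuc substrate, giving luminescence proportional to live cell number. HEK293, 600 cells/well, compound added after 5 h, continuous culture at 37 C.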

The nature of experiment [7]: qHTS RealTime-Glo MT Cell Viability Assay in HepG2 cells - 8 hour (AID 1224873). Note: nearly all actives have a fitted effect of over 55% in size. The method, boiled down: as §3
Experiment [8] in a line: qHTS RealTime-Glo MT Cell Viability Assay in HEK293 cells - 40 hour (AID 1224874). Note: nearly all actives have a fitted effect of over 50% in size. As to conditions: RealTime-Glo luminescence; max response: stronger effect = lower value. In short, it runs like this: (§5)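 Luminescence, which tracks viable cell number through reduction of the prosubstrate to a NanoLuc substrate, was read over continuous 37 C culture. Cells (600/well) were premixed with reagent and rested 5 h before 23 nL of compound in DMSO was pinned.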

A short description of experiment [9]: A CellTox Green Cytotoxicity Assay to monitor cytotoxicity in HEK293 cells - 24 hour (AID 1224875). Note: series mostly up to about 77 µM; nearly all actives have a fitted effect of over 45% in size. In short, it runs like this:
as §2

A short description of experiment [10]: A CellTox Green Cytotoxicity Assay to monitor cytotoxicity in HepG2 cells - 16 hour (AID 1224876). Note: nearly all actives have a fitted effect of over 45% in size. In short, it runs like this: (§6)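 Real-time cytotoxicity: fluorescence of a cell-impermeant cyanine dye binding DNA of dead HepG2 cells, measured repeatedly (0–40 h) during compound exposure at 37 C. Cells seeded 600/well with reagent, dosed after 5 h.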
The nature of experiment [11]: qHTS RealTime-Glo MT Cell Viability Assay in HepG2 cells - 32 hour (AID 1224877). Note: nearly all actives have a fitted effect of over 55% in size. In short, it runs like this: as §1
The nature of experiment [12]: A CellTox Green Cytotoxicity Assay to monitor cytotoxicity in HepG2 cells - 24 hour (AID 1224878). Note: nearly all actives have a fitted effect of over 45% in size. Note: potency is the fitted concentration of half-maximal effect. In short, it runs like this: as §6
Experiment [13] can be described thus: A CellTox Green Cytotoxicity Assay to monitor cytotoxicity in HepG2 cells - 40 hour (AID 1224879). Note: nearly all actives have a fitted effect of over 40% in size. Note: potency is the fitted concentration of half-maximal effect. In short, it runs like this: as §6
Experiment [14] in a line: qHTS RealTime-Glo MT Cell Viability Assay in HEK293 cells - 0 hour (AID 1224880). The method, boiled down: as §5
Experiment [15] is described as follows: A CellTox Green Cytotoxicity Assay to monitor cytotoxicity in HEK293 cells - 32 hour (AID 1224881). Note: nearly all actives have a fitted effect of over 40% in size. In short, it runs like this: as §2
Experiment [16] can be described thus: A CellTox Green Cytotoxicity Assay to monitor cytotoxicity in HepG2 cells - 0 hour (AID 1224882). Note: nearly all actives have a fitted effect of over 35% in size. The method, boiled down: as §6
Experiment [17] is described as follows: A CellTox Green Cytotoxicity Assay to monitor cytotoxicity in HepG2 cells - 32 hour (AID 1224883). Note: nearly all actives have a fitted effect of over 50% in size. Note: potency is the fitted concentration of half-maximal effect. The method, boiled down:
as §6

Experiment [18] in a line: qHTS RealTime-Glo MT Cell Viability Assay in HEK293 cells - 32 hour (AID 1224868). The method, boiled down: as §4
% is set by controls: 0 for no effect and ±100 for the full control effect.

In the case of `CCCCCCCCCCCCOCCO`, the Potency entry in experiment [1], in experiment [5], in [6], in [9], in experiment [10] and in experiment [12] was “inactive” in each case. The Potency result in experiment [13], in experiment [14], in experiment [15] and in [17] was “inactive” each time. Further, the compound was classed as inactive in experiment [2], in [3], in experiment [4], in experiment [7], in experiment [11] and in experiment [16]. Moreover, the max response in experiment [8] was -14.2% (inactive) and -3.69% (inactive).

With `Oc1cccc2ccccc12`, the Potency entry in experiment [1], in [5], in [6], in experiment [9], in experiment [10] and in experiment [12] was “inactive” throughout. For the same compound, the Potency result in experiment [13], in [14], in experiment [15] and in experiment [17] was “inactive” throughout. Moreover, the outcome in experiment [2], in experiment [3], in experiment [4], in experiment [7], in experiment [11] and in experiment [16] was inactive. Further, the max response in experiment [8] is -13.2% (inactive) and -5.72% (inactive).

With `CCc1ccc(CCOc2ccc(CC3SC(=O)NC3=O)cc2)nc1` (centres undefined), the Potency entry in [1], in experiment [18], in [5], in [9], in experiment [10] and in [12] was “inactive” in each case. Moreover, the Potency result in experiment [13], in experiment [14], in [15] and in [17] was “inactive” in each case. Also, the compound was called inactive in experiment [2], in experiment [3], in experiment [4], in [7], in experiment [11] and in [16]. Also, the max response in [8] is -19% (inactive).

In the case of `c1ccc(OCCOc2ccccc2)cc1`, the Potency result in experiment [1], in experiment [5], in [6], in [9], in [10] and in experiment [12] was “inactive” each time. Further, the Potency entry in [13], in experiment [14], in [15] and in [17] was “inactive” each time. The call in [2], in experiment [3], in experiment [4], in experiment [7], in experiment [11] and in experiment [16] was inactive. Moreover, the max response in experiment [8] is -0.0252% (inactive) and -0.384% (inactive).

As for `O=C(O)[C@H](O)[C@@H](O)[C@H](O)[C@H](O)CO`, the Potency result in experiment [1], in experiment [6], in experiment [10], in experiment [12], in experiment [13] and in experiment [14] was “inactive” each time. For the same compound, in experiment [17], the Potency result is “inactive”. For the same compound, the result in experiment [2], in experiment [4], in experiment [7], in [11] and in experiment [16] was inactive. For the same compound, the max response in experiment [8] is -0.628% (inactive) and 0.139% (inactive).

Turning to `CCCCCCCCCCCCCCO`, the Potency result in experiment [1], in experiment [18], in experiment [5], in [6], in experiment [9] and in [10] was “inactive” in each case. Also, the Potency entry in experiment [12], in [13], in experiment [14], in [15] and in [17] was “inactive” throughout. Further, the result in [2], in [3], in experiment [4], in experiment [7], in [11] and in experiment [16] was inactive.

Regarding `C#C[C@]1(O)CC[C@H]2[C@@H]3CCC4=CC(=O)CC[C@@H]4[C@H]3CC[C@@]21C`, the Potency result in [1], in experiment [5], in experiment [6], in [9], in experiment [10] and in [12] was “inactive” in each case. In addition, the Potency entry in experiment [13], in experiment [14], in experiment [15] and in experiment [17] was “inactive” each time. For the same compound, the outcome in experiment [2], in [3], in experiment [4], in [7], in experiment [11] and in experiment [16] was inactive.

Regarding `Cc1ccc(S(N)(=O)=O)cc1`, the Potency entry in experiment [1], in [5], in experiment [6], in [9], in [10] and in experiment [12] was “inactive” each time. Further, the Potency result in [13], in experiment [14], in [15] and in experiment [17] was “inactive” in each case. Moreover, the compound was classed as inactive in [2], in [3], in [4], in [7], in experiment [11] and in experiment [16].

On to `CC1CCC2CC1C2(C)C` (centres undefined), for which the Potency result in experiment [1], in [5], in [6], in experiment [9], in experiment [10] and in experiment [12] was “inactive” in each case. Moreover, the Potency result in experiment [13], in experiment [14], in [15] and in experiment [17] was “inactive” throughout. Besides, the outcome in [2], in [3], in [4], in [7], in [11] and in [16] was inactive.

Regarding `COc1cc(Cc2cnc(N)nc2N)cc(OC)c1OC`, the Potency result in experiment [1], in [5], in [6], in experiment [9], in experiment [10] and in [12] was “inactive” each time. In addition, the Potency entry in [13], in experiment [14], in experiment [15] and in experiment [17] was “inactive” each time. In addition, the compound was called inactive in experiment [2], in [3], in experiment [4], in [7], in experiment [11] and in experiment [16]. Further, the max response in [8] is -23% (inactive) and -15.6% (inactive).

On to `OCCOCCN1CCN(C2=Nc3ccccc3Sc3ccccc32)CC1`, for which the Potency result in [1], in experiment [18], in [5], in [6], in experiment [9] and in [10] was “inactive” each time. Also, the Potency entry in [12], in [13], in experiment [14], in [15] and in experiment [17] was “inactive” throughout. The outcome in experiment [2], in [3], in experiment [4], in [7], in [11] and in [16] was inactive.

Turning to `CCCCC(CC)COC(=O)CCCCC(=O)OCC(CC)CCCC` (centres undefined), the Potency result in [1], in [5], in [6], in [9], in [10] and in [12] was “inactive” in each case. For the same compound, the Potency entry in experiment [14] and in [15] was “inactive” each time. The call in [2], in experiment [3], in experiment [4], in experiment [7], in experiment [11] and in [16] was inactive. Further, the max response in experiment [8] is -6.84% (inactive) and 6.57% (inactive). Moreover, the Potency entry in experiment [13] was “inactive and 2.45 µM (active)”; in [17], “inactive and 2.45 µM (active)”.

On to `CCCCCC1=CCCC1=O`, for which the Potency result in experiment [1], in experiment [5], in experiment [6], in experiment [9], in experiment [10] and in experiment [12] was “inactive” throughout. Further, the Potency result in [13], in [14], in experiment [15] and in [17] was “inactive” each time. In addition, the compound was classed as inactive in experiment [2], in experiment [3], in [4], in experiment [7], in [11] and in [16].

Regarding `CCCSc1ccc2nc(NC(=O)OC)[nH]c2c1`, the Potency result in experiment [1], in experiment [5], in [6], in experiment [9], in experiment [10] and in [14] was “inactive” throughout. Besides, the Potency entry in [15] is “inactive”. In addition, the compound was called inactive in [2], in experiment [3], in [4], in experiment [7], in experiment [11] and in experiment [16]. The Potency result in experiment [12] is “inactive and 1.9 µM (active)”; in experiment [13], 1340 nM (active); in experiment [17], “inactive and 1.51 µM (active)”.
